Most compounds without a hit are left out; they make up all but 7.4% or so of the library.
NPC1 prom act: activators of NPC1 promoter; Huh7 NPC1 promoter luciferase reporter, 24 h; Potency, µM (titrated, usually from 9.22 µM), usual class: activators; 320,000 tested, 2.4% active; AID 485313; also: nearly all actives have a fitted effect of over 60% in size
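Stably transfected Huh7 (NPC1 promoter→luciferase), 1500 cells/well in Opti-MEM + 10% FBS, 2 h settle, then compound 24 h at 37 °C. Luminescence after 10 min with Amplite reagent.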
ELG1 genotoxic: genotoxicity induction in ELG1-luciferase HEK293T cells; HEK293T ELG1-luciferase reporter, luminescence, 16 h; Potency, µM (top dose mostly 46 µM), usual class: activators; 330,000 tested, 1.3% active; AID 504466; also: nearly all actives have a fitted effect of over 60% in size
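Genotoxic stress is detected as increased luminescence from luciferase-tagged ELG1 in HEK293T cells, measured with ONE-Glo after a 16 hr treatment at 37 °C.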
Rab9 promoter act: activators of Rab9 promoter; Potency, µM (highest dose often 9.22 µM), actives largely listed as activators; 320,000 tested, 2.8% active; Huh7 Rab9 promoter-luciferase reporter, luminescence, 24 h; also: nearly all actives have a fitted effect of over 60% in size
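Promoter activation is measured as luciferase luminescence in Huh7 cells stably transfected with a Rab9 promoter–luciferase construct, following 24 h compound exposure at 37 °C and 10 min reagent incubation at ambient temperature.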
FLuc modulator: firefly luciferase modulation, counter-screen for miR-21 project; 360,000 tested, 6.9% active; AID 588342; purified FLuc, Km substrates, luminescence inhibition; P08659; Potency, µM (doses to about 57.5 µM), hits mostly inhibitors; also: nearly all actives have a fitted effect of over 55% in size
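Biochemical qHTS of compounds, final roughly 60 µM downward over six points, against 10 nM purified firefly luciferase using Km concentrations of substrates (10 uM D-luciferin, 10 uM ATP) in Tris acetate pH 7.5 buffer; luminescence output.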
SMN2 splice enh: enhancers of SMN2 splice variant expression | HEK293 SMN2-luciferase splicing reporter, luminescence, 30-36 h | Potency, µM (top dose mostly 46.1 µM), usual class: activators | 210,000 tested, 2.8% active | AID 1458; also: nearly all actives have a fitted effect of over 55% in size
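HEK293 cells carry an SMN2 minigene-luciferase reporter in which exon 7 inclusion puts luciferase in frame. Cells were seeded at 2000 cells/well, attached for 10-12 hours, then exposed to compounds for 30-36 hours at 37C before ONE-Glo luminescence.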
Of the large screens only hits and unclear results are named; the others gave an inactive call. Calls follow the shape of the dose curve; as a rule, active = well fitted curve in the direction sought with a large enough effect; inconclusive = small, poorly fitted or top-dose-only effect, or another doubt; inactive = no such curve, though single readings can be large; an effect the other way counts as inactive or inconclusive.

COc1cccc(Nc2ncc3nc(-c4ccc(F)cc4)c(=O)n(C[C@H]4CCCO4)c3n2)c1	none (no result: NPC1 prom act, ELG1 genotoxic, Rab9 promoter act, FLuc modulator)
CCn1cnc2cc(NCc3ccc(Cl)cc3)ccc21	NPC1 prom act 2.8µM, ELG1 genotoxic inconclusive, Rab9 promoter act 2.5µM, FLuc modulator 11µM (no result: SMN2 splice enh)
Fc1ccc(-n2nnc(-c3ccccc3Br)n2)cc1	none (no result: SMN2 splice enh)
CCOC(=O)C1CCN(c2nc(N)c3c(N)nc(SCC(=O)O)cc3c2C#N)CC1	FLuc modulator 17µM (no result: SMN2 splice enh)
Cc1cccc(N=CC=C2OC(C)(C)C(C)(C)O2)c1	FLuc modulator inconclusive
O=C1c2cccc3cccc(c23)C(=O)N1OS(=O)(=O)c1ccccc1	FLuc modulator 19µM
CC(=O)NC(=S)Nc1ccc(NC(=O)COc2ccc(Cl)cc2Cl)cc1	none
O=C(CC(=O)c1ccncc1)c1ccccc1	none (no result: NPC1 prom act, ELG1 genotoxic, Rab9 promoter act, FLuc modulator)
c1cn2c(NC3CCCC3)c(-c3ccc(N4CCOCC4)cc3)nc2cn1	NPC1 prom act inconclusive, ELG1 genotoxic inconclusive, Rab9 promoter act inconclusive, FLuc modulator 2.1µM
COc1ccc(-c2cc(-c3ccccc3)nc3c2COc2ccccc2-3)cc1	none (no result: NPC1 prom act, ELG1 genotoxic, Rab9 promoter act)
CCOc1ccc(CNC(=O)C2CCCN(c3nn4cc(-c5ccc(F)cc5)nc4s3)C2)cc1 (stereo not drawn)	none (no result: NPC1 prom act, ELG1 genotoxic, Rab9 promoter act, SMN2 splice enh)
CCN1CCN(C(=O)c2ccc(COc3cccc(Cl)c3)o2)CC1	none (no result: SMN2 splice enh)
